Data as given in PubChem BioAssay AID602261 (Sanford-Burnham Center for Chemical Genomics, 2012).
In all, about 360,000 compounds went through this assay and about 2,400 (0.67%) were called active.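 The calls were made as follows: active = compounds whose normalised, plate-corrected inhibition of enzyme fluorescence in the single-dose primary screen is 50% or more; inactive = the rest.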 For the sample, actives were picked, then their nearest neighbours and some compounds at random.

Target: Fatty acid synthase (Homo sapiens) (UniProt P49327)
Assay: inhibition of human FAS-TE enzyme activity – biochemical, fluorescence intensity, uHTS, primary screen (AID 602261);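 also: 0% = DMSO with enzyme and 100% = substrate without enzyme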
Details: recombinant FAS-TE, OMFH fluorogenic substrate, fluorescence endpoint; at 15 µM; hits give high values

Sequence of Fatty acid synthase (Homo sapiens) (P49327 whole entry, looked up): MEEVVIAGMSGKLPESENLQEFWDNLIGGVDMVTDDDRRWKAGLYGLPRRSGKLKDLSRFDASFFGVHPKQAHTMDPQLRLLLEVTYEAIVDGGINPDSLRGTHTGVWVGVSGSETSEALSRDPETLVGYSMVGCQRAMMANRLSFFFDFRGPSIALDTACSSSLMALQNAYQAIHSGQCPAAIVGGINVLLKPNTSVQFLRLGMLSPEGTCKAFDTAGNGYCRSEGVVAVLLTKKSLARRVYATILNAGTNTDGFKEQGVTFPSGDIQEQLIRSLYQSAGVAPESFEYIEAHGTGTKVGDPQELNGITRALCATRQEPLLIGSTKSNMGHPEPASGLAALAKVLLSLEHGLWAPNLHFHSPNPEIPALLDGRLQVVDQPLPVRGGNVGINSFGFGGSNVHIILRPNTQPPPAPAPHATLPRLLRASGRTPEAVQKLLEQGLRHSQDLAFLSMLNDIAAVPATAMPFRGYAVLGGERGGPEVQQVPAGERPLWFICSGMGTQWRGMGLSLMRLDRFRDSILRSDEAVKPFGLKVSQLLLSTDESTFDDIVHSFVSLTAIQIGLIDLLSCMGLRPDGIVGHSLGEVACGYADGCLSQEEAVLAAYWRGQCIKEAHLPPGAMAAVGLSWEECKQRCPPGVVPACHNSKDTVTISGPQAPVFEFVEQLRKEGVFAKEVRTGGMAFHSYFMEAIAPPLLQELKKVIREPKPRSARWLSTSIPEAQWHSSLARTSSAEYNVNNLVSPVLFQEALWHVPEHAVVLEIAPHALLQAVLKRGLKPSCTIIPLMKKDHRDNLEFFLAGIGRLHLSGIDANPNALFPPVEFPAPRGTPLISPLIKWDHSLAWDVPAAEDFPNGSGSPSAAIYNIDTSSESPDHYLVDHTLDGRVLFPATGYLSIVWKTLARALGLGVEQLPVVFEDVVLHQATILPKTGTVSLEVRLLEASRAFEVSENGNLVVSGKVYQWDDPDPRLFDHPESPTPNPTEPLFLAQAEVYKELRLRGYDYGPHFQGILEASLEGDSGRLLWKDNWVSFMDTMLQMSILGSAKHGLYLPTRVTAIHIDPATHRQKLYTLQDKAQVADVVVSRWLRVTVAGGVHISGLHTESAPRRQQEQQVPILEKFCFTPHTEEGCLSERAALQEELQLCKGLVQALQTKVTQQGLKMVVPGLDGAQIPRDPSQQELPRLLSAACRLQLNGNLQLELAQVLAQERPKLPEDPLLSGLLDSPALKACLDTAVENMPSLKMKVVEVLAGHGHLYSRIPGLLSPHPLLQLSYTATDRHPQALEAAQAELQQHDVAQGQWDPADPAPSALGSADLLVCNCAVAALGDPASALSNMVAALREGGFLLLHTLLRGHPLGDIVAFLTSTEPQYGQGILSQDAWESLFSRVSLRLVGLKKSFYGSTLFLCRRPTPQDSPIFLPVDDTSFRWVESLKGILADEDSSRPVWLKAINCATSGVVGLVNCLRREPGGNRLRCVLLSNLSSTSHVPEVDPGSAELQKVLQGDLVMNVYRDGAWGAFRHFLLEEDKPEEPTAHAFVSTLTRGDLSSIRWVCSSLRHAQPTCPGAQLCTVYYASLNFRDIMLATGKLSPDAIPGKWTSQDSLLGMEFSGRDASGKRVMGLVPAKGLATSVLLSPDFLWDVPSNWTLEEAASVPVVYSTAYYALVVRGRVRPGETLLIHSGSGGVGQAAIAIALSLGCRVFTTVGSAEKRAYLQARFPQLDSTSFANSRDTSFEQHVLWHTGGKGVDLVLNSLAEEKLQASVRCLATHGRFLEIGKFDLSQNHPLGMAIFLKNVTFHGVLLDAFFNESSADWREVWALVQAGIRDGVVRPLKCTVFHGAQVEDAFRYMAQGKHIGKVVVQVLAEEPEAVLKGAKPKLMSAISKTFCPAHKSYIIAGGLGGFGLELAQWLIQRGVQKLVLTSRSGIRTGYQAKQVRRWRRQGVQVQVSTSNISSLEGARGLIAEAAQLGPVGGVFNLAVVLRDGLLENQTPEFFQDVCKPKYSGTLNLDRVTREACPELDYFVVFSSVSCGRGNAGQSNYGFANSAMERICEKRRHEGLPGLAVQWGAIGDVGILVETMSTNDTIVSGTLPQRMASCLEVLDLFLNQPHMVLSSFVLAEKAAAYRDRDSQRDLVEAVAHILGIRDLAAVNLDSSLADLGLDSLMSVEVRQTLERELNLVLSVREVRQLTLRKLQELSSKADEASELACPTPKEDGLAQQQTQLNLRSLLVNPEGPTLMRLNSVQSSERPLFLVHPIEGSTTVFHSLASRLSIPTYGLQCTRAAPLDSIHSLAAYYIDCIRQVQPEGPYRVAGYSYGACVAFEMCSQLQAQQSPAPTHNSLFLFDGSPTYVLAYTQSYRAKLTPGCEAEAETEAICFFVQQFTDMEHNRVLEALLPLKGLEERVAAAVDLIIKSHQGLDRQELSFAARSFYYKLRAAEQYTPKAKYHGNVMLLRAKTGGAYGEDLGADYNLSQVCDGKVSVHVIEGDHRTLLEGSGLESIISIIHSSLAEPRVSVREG

Row | Compound | inhibition
1 | COc1cccc(C(c2nnnn2-c2ccc3c(c2)OCCO3)N2CCC3(CC2)C(=O)NCN3c2ccccc2)c1OC (stereo not given) | 62% (active)
2 | O=c1[nH]c2ccccc2n1C1CCN(C(c2ccnc3ccccc23)c2nnnn2Cc2ccccc2)CC1 (stereo not given) | 5.1% (inactive)
3 | CC(=O)c1ccc(OC(NC(=O)Cc2ccccc2)C(Cl)(Cl)Cl)cc1 (stereo not given) | 11.2% (inactive)
4 | O=C(NC1CCCCC1)N1Cc2cc(N3CCCCC3)ccc2-n2nncc2C1 | -2.8% (inactive)
5 | O=C(O)CCn1cc(C=C2C(=O)NC(=S)NC2=O)c(-c2cccc(Br)c2)n1 | -3.4% (inactive)
6 | O=C1NCN(c2ccccc2)C12CCN(C(c1cccs1)c1nnnn1C1CCCCC1)CC2 (stereo not given) | 14.5% (inactive)
7 | Cc1ccc(-c2cc(C(=O)N3CCC4(CC3)OCCO4)no2)cc1 | 1.5% (inactive)
8 | CCOC(=O)[C@]12Cc3ccccc3[C@H]1N(C1CCCCC1)C(=O)c1cc(OC)ccc12 | 67.5% (active)
9 | c1cncc(CNCCc2c[nH]c3ccccc23)c1 | 5.2% (inactive)
10 | O=c1[nH]c2ccccc2n1C1CCN(C(c2ccccc2)c2nnnn2Cc2ccccc2)CC1 (stereo not given) | 18.3% (inactive)
11 | O=C1C2(Cl)C3(Cl)C4(Cl)C(Cl)(Cl)C5(Cl)C3(Cl)C1(Cl)C5(Cl)C24Cl (stereo not given) | 72.1% (active)
12 | COc1ccc(-n2nnnc2C(c2cccc3ccccc23)N2CCC(n3c(=O)[nH]c4ccccc43)CC2)cc1 (stereo not given) | 87.1% (active)
13 | CN(C)CC1CCCCC1OC(=O)c1ccc(Cl)c(Cl)c1 (stereo not given) | -3.1% (inactive)
14 | CCOc1ccc(CN(CCCl)CCCl)cc1C(=O)OC | -5.1% (inactive)
15 | CCOC(=O)C(O)(c1ccc(N=Cc2ccccc2O)c(C)c1)C(F)(F)F (stereo not given) | -4.3% (inactive)
16 | COc1ccc2c(c1O)-c1cccc3c1[C@@H](C2)N(C)CC3 | -2.4% (inactive)
17 | CC(C)Oc1cccc(C(=O)C2CCCN(C3CCOCC3)C2)c1 (stereo not given) | -0.1% (inactive)
18 | CCCCCCCCCCCCn1ccc(=N)cc1 | -0.8% (inactive)
19 | CCOC(=O)[C@]12Cc3cc(OC)ccc3[C@H]1N(C(C)C)C(=O)c1ccccc12 | 36.7% (inactive)
20 | COC(=O)C1=C(c2ccc3ccccc3c2)C[C@@H]2CC[C@H]1N2C(=O)NCCO | -1.8% (inactive)
